Records with an inconclusive call do not appear. The source made the active and inactive calls. The calls were made as follows, unless noted: active = hit-call score of the fitted dose curve at least 0.9, where 1 is the maximum; inconclusive = response in the unintended direction; inactive = score below 0.9.
What was measured:
[1] = TOX21_p53_BLA_p2_viability: Viability Assessment in the Tox21 HCT-116 p53 Agonism Beta-lactamase Assay, Phase 2 (AID 2283591);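 also: actives lower the ATP signal meaning cytotoxicity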
Method in brief: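 Cytotoxicity readout: CellTiter-Glo ATP luminescence, 30 min at room temperature, after the beta-lactamase read. Cells were HCT116 exposed 16 h at 37C to compounds pin-transferred at 217-fold dilution from DMSO stocks.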

[2] = TOX21_p53_BLA_p3_viability: Viability Assessment in the Tox21 HCT-116 p53 Agonism Beta-lactamase Assay, Phase 3 (AID 2283593);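 also: cells exposed to compound for 16 h before reading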
Method in brief: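 Cellular ATP was quantified by CellTiter-Glo luminescence, read after 30 min at room temperature. Beforehand, HCT116 cells (4000/well) received compound 5 h post-seeding, 217-fold diluted from DMSO, then incubated 16 h at 37C.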

[3] = TOX21_p53_BLA_p4_viability: Viability Assessment in the Tox21 HCT-116 p53 Agonism Beta-lactamase Assay, Phase 4 (AID 2283597);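 also: hits lower the luminescence signal meaning cytotoxicity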
Method in brief: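 Compound exposure of HCT116 cells lasts 16 h at 37C, 5% CO2, with DMSO stocks diluted 217-fold. Cellular ATP is then quantified by CellTiter-Glo luminescence after 30 min at room temperature.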

[4] = molecular target: Cellular tumor antigen p53 (Homo sapiens) (UniProt P04637); assay: TOX21_p53_BLA_p5_ratio: Tox21 HCT-116 p53 Agonism Beta-lactamase Assay, Ratio, Phase 5 (AID 2283599)
Chain of Cellular tumor antigen p53 (Homo sapiens) (P04637 whole entry, looked up): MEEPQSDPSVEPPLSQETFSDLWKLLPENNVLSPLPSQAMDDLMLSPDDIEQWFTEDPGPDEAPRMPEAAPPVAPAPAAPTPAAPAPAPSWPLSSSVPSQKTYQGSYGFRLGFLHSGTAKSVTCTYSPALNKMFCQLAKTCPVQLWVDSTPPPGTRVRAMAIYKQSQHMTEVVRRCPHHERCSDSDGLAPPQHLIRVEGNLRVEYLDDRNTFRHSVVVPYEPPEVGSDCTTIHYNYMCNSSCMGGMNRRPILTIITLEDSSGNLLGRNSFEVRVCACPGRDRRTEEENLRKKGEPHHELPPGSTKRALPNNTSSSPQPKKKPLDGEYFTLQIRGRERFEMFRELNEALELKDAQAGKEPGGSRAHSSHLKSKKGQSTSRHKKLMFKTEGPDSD
Method in brief: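 Beta-lactamase reporter ratio (blue 460 nm over green 530 nm, 405 nm excitation) after 2 h CCF4-AM loading, in HCT-116 cells exposed 16 h at 37 C to compounds pinned at 217-fold dilution. Increases relative to DMSO baseline scored.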

[5] = CCTE_Shafer_MEA_dev_firing_rate_mean: CCTE's Neural Network Formation Assay for Mean Firing Rate, Shafer Lab (AID 2284031; active = hit-call score of the fitted dose curve at least 0.9, where 1 is the maximum; inactive = score below 0.9)
Method in brief: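 Rat primary cortical neurons were seeded on multielectrode arrays and treated from plating through day 12, with redosing at each feed. Spontaneous spiking was recorded four times; mean firing rate AUC was fitted downward against DMSO.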

[6] = CCTE_Shafer_MEA_dev_active_electrodes_number: CCTE's Neural Network Formation Assay for Number of Active Electrodes, Shafer Lab (AID 2284040)
Method in brief: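 Primary rat cortical neurons on 16-electrode MEA wells, exposed from day 0 through day 12 with compound renewed at DIV 5 and 9 feeds. Active electrodes (mean firing ≥5 spikes/min) counted at DIV 5, 7, 9, 12; trapezoidal AUC across days, loss-of-signal versus DMSO.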

[7] = CCTE_Shafer_MEA_dev_burst_rate: CCTE's Neural Network Formation Assay for Burst Rate, Shafer Lab (AID 2284042; active = hit-call score of the fitted dose curve at least 0.9, where 1 is the maximum; inactive = score below 0.9)
Method in brief: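 Primary rat cortical neurons on PEI-coated 48-well MEA plates (laminin added with cells at plating) (16 electrodes/well), exposed from plating to day 12, dosing renewed at DIV 5 and 9. Burst rate averaged over active electrodes, recorded DIV 5, 7, 9, 12, summarized as AUC; loss versus DMSO.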

[8] = CCTE_Shafer_MEA_dev_bursting_electrodes_number: CCTE's Neural Network Formation Assay for Number of Bursting Electrodes, Shafer Lab (AID 2284043)
Method in brief: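 Read-out is the per-well number of electrodes bursting at least once every 2 minutes, recorded on days 5, 7, 9 and 12 and collapsed by trapezoidal area under the curve. Cultures were primary rat cortical neurons on MEA plates, treated continuously from plating.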

[9] = CCTE_Shafer_MEA_dev_burst_duration_mean: CCTE's Neural Network Formation Assay for Mean Burst Duration, Shafer Lab (AID 2284045; active = hit-call score of the fitted dose curve at least 0.9, where 1 is the maximum; inactive = score below 0.9)
Method in brief: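 Read-out: average first-to-last-spike interval within single-electrode bursts, averaged over bursting electrodes per well, then summarised as area under the curve across days 5, 7, 9 and 12. Developing rat cortical networks were exposed from day 0.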

[10] = CCTE_Shafer_MEA_dev_inter_network_spike_interval_mean: CCTE's Neural Network Formation Assay for Mean Inter-network Spike Interval, Shafer Lab (AID 2284047; active = hit-call score of the fitted dose curve at least 0.9, where 1 is the maximum; inactive = score below 0.9)
Method in brief: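 Primary rat cortical neurons on 16-electrode MEA wells, exposed from plating day 0 through DIV 12, compound renewed at DIV 5 and 9 media changes. Mean interval between network-spike peaks recorded DIV 5, 7, 9, 12; collapsed as trapezoidal AUC, fitted downward versus DMSO.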

[11] = CCTE_Shafer_MEA_dev_network_spike_number: CCTE's Neural Network Formation Assay for Number of Network Spikes, Shafer Lab (AID 2284048; active = hit-call score of the fitted dose curve at least 0.9, where 1 is the maximum; inactive = score below 0.9;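 also: synchronized bursts across electrodes counted on days 5 7 9 12 and integrated as AUC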)
Method in brief: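 Developing networks of primary rat cortical neurons are treated over 12 days starting at plating, with media and compound fully replaced on DIV 5 and 9. Network spike counts from four recording days are integrated as trapezoidal AUC.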

[12] = CCTE_Shafer_MEA_dev_network_spike_peak: CCTE's Neural Network Formation Assay for Mean Number of Electrodes in Network Spike, Shafer Lab (AID 2284049; active = hit-call score of the fitted dose curve at least 0.9, where 1 is the maximum; inactive = score below 0.9)
Method in brief: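 Rat cortical primary culture, 1.5 x 10^5 cells/well, 48-well MEA (16 electrodes/well). Dosing day 0 through DIV 12, full media/compound exchange DIV 5, 9. AxIS adaptive spike detection; AUC over days 5/7/9/12; loss-of-signal vs DMSO.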

[13] = CCTE_Shafer_MEA_dev_spike_duration_mean: CCTE's Neural Network Formation Assay for Mean Spike Duration, Shafer Lab (AID 2284051; active = hit-call score of the fitted dose curve at least 0.9, where 1 is the maximum; inactive = score below 0.9;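 also: mean network spike duration pooled as area under curve over DIV 5 to 12 recordings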)
Method in brief: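 Primary rat cortical neurons on 16-electrode MEA wells (PEI-coated, laminin in plating drop), exposed from plating through DIV 12 with compound renewed at DIV 5 and 9. Mean network-spike duration recorded DIV 5, 7, 9, 12; trapezoidal AUC across days, DMSO baseline.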

[14] = CCTE_Shafer_MEA_dev_network_spike_duration_std: CCTE's Neural Network Formation Assay for Standard Deviation of Network Spike Duration, Shafer Lab (AID 2284052; active = hit-call score of the fitted dose curve at least 0.9, where 1 is the maximum; inactive = score below 0.9;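 also: area under curve of spike duration SD across recording days 5 to 12; hits are decreases in network spike duration SD versus DMSO vehicle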)
Method in brief: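 Primary rat cortical neurons on PEI-coated 16-electrode MEA wells, exposed from plating day 0 through day 12 with compound renewed at DIV 5 and 9. Network spike duration SD recorded on days 5, 7, 9, 12, collapsed as trapezoidal AUC; loss-of-signal fit versus DMSO.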

[15] = CCTE_Shafer_MEA_dev_per_network_spike_spike_number_mean: CCTE's Neural Network Formation Assay for Mean Number of Spikes in a Network Spike, Shafer Lab (AID 2284053; active = hit-call score of the fitted dose curve at least 0.9, where 1 is the maximum; inactive = score below 0.9)
Method in brief: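 Primary rat cortical neurons on 48-well, 16-electrode MEA plates were exposed from plating to DIV 12, with dosing renewed on DIV 5 and 9. Spikes per network spike (0.05 s peak window) were recorded on DIV 5, 7, 9 and 12 and collapsed as trapezoidal AUC versus DMSO.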

[16] = CCTE_Shafer_MEA_dev_per_network_spike_spike_percent: CCTE's Neural Network Formation Assay for Percent of Spikes in a Network Spike, Shafer Lab (AID 2284054; active = hit-call score of the fitted dose curve at least 0.9, where 1 is the maximum; inactive = score below 0.9)
Method in brief: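 Rat primary cortical cultures, 1.5 x 10^5 cells/well on MEA. Continuous compound exposure d0–12, medium/compound renewed DIV 5, 9. Network-spike spike % (0.05 s peak window), AUC over 4 recordings, DMSO baseline.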

[17] = CCTE_Shafer_MEA_dev_LDH: CCTE's Lactate Dehydrogenase Assay for Cytotoxicity in the Neural Network Formation Assay, Shafer Lab (AID 2284068);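 also: exposure for twelve days from plating with re-dosing on DIV 5 and 9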
Method in brief: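 Primary rat cortical neurons were plated on PEI/laminin MEA plates and exposed from day 0 for twelve days, with compound renewed at DIV 5 and 9. Cytotoxicity was determined by spectrophotometric LDH assay relative to DMSO.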

[18] = CCTE_Shafer_MEA_dev_AB: CCTE's Alamar Blue Assay for Cytotoxicity in the Neural Network Formation Assay, Shafer Lab (AID 2284083);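 also: twelve days of exposure from plating with re-dosing on DIV 5 and 9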
Method in brief: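 Primary rat cortical neurons on PEI-coated 48-well MEA plates, 1.5 x 10^5 cells/well in laminin drop; compound exposure from day 0 of plating for twelve days, renewed at medium changes on DIV 5 and 9. Viability read as resazurin reduction by fluorescence, relative to DMSO.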

[19] = CCTE_Shafer_MEA_dev_mutual_information_norm: CCTE's Neural Network Formation Assay for Mutual Information Normalization, Shafer Lab (AID 2284091; active = hit-call score of the fitted dose curve at least 0.9, where 1 is the maximum; inactive = score below 0.9)
Method in brief: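 Developing rat cortical networks on 16-electrode MEA wells are treated throughout formation (DIV 0–12). Shared electrode information is recorded four times, converted to area-under-curve, and fitted for decreases against DMSO vehicle.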

[20] = CCTE_Shafer_MEA_dev_correlation_coefficient_mean: CCTE's Neural Network Formation Assay for Mean Correlation Coefficient, Shafer Lab (AID 2284093; active = hit-call score of the fitted dose curve at least 0.9, where 1 is the maximum; inactive = score below 0.9)
Method in brief: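 Spontaneous activity recorded on days 5, 7, 9 and 12 post-plating; pairwise spike correlations are averaged across active electrodes and collapsed to an area-under-curve. Rat cortical cultures are dosed from plating through 12 days, with compound renewed at media changes.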

[21] = CCTE_Mundy_HCI_Cortical_Synap_Neur_Matur_NeuriteSpotCountPerNeuriteLength: CCTE's Synaptogenesis and Neurite Maturation Assay in rat cortical cells for Neurite Spot Count per Neurite Length, Mundy Lab (AID 2284210; active = hit-call score of the fitted dose curve at least 0.9, where 1 is the maximum; inactive = score below 0.9)
Method in brief: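 Primary rat cortical neurons, compound exposure DIV 7–12, 288.33 h endpoint. Hoechst, anti-MAP2 and anti-synaptophysin labelling; neurite-associated puncta per neurite length scored by automated imaging relative to DMSO controls.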

[22] = CCTE_Mundy_HCI_Cortical_NOG_NeuriteLength: CCTE's Neurite Outgrowth Assay in rat cortical cells for Neurite Length, Mundy Lab (AID 2284213; active = hit-call score of the fitted dose curve at least 0.9, where 1 is the maximum; inactive = score below 0.9)
Method in brief: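 Neurite length was read by high-content imaging of βIII-tubulin-labelled neurites in rat primary cortical cultures. Activity was fitted relative to DMSO.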

[23] = CCTE_Mundy_HCI_Cortical_Synap_Neur_Matur_NeuriteLength: CCTE's Synaptogenesis and Neurite Maturation Assay in rat cortical cells for Neurite Length, Mundy Lab (AID 2284214; active = hit-call score of the fitted dose curve at least 0.9, where 1 is the maximum; inactive = score below 0.9)
Method in brief: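 Rat cortical neurons, AraC at DIV 5; compound + media change DIV 7, end DIV 12 (288.33 h). Fix, MAP2/synaptophysin/Hoechst immunostain, automated HCI of neurite length vs DMSO.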

[24] = CCTE_Mundy_HCI_Cortical_Synap_Neur_Matur_SynapseCount: CCTE's Synaptogenesis and Neurite Maturation Assay in rat cortical cells for Synapse Count, Mundy Lab (AID 2284218; active = hit-call score of the fitted dose curve at least 0.9, where 1 is the maximum; inactive = score below 0.9)
Method in brief: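 Primary rat cortical culture; AraC DIV 5 to arrest glia; compound + media change DIV 7; terminated DIV 12. PFA/Hoechst fix, anti-MAP2 + anti-synaptophysin immunostain; HCI synapse count/neuron; DMSO = baseline.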

[25] = CCTE_Mundy_HCI_hN2_NOG_NeuriteCount: CCTE's Neurite Outgrowth Assay in human hN2 cells for Neurite Count, Mundy Lab (AID 2284219)
Method in brief: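 In this morphology assay, hNP1-derived neurons received test chemical 2 h post-plating and were fixed two days later in warm paraformaldehyde/sucrose containing Hoechst 33342. Neurites, labelled by rabbit anti-βIII-tubulin (1:800) and Alexa Fluor-488 (1:500), were counted automatically.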

[26] = CCTE_Mundy_HCI_hN2_NOG_NeuriteLength: CCTE's Neurite Outgrowth Assay in human hN2 cells for Neurite Length, Mundy Lab (AID 2284220)
Method in brief: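 Plate hNP1-derived neurons, then add chemical 2 h later as a 1/10 dilution. Stain with anti-βIII-tubulin then Alexa Fluor-488 secondary, and image automatically to measure neurite length.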

[27] = CCTE_Mundy_HCI_hN2_NOG_NeuronCount: CCTE's Neurite Outgrowth Assay in human hN2 cells for Neuron Count, Mundy Lab (AID 2284221)
Method in brief: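 Read-out is the number of betaIII-tubulin-positive neurons imaged by automated high-content analysis, with DMSO as negative control.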

[28] = CCTE_Mundy_HCI_Cortical_Synap_Neur_Matur_CellBodySpotCount: CCTE's Synaptogenesis and Neurite Maturation Assay in rat cortical cells for Cell Body Spot Count, Mundy Lab (AID 2284223; active = hit-call score of the fitted dose curve at least 0.9, where 1 is the maximum; inactive = score below 0.9)
Method in brief: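 Synapse number at neuronal cell bodies was quantified as synaptophysin puncta per neuron in rat cortical cultures exposed from DIV 7 to DIV 12. Values were normalised to DMSO.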

[29] = CCTE_Mundy_HCI_Cortical_NOG_NeuronCount: CCTE's Neurite Outgrowth Assay in rat cortical cells for Neuron Count, Mundy Lab (AID 2284236);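 also: neurons counted by imaging betaIII-tubulin and Hoechst stained cortical cells; cells exposed to compound for about 48 hours before fixation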
Method in brief: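 Read-out: neuron number by high-content imaging of betaIII-tubulin (Alexa Fluor-488) and Hoechst-labelled rat primary cortical cells.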

[30] = CCTE_Mundy_HCI_hNP1_Casp3_7: CCTE's Caspase-Glo 3/7 Assay in human neuroprogenitor cells for Apoptosis, Mundy Lab (AID 2284240; active = hit-call score of the fitted dose curve at least 0.9, where 1 is the maximum; inactive = score below 0.9)
Method in brief: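 Apoptosis is scored by activated caspase-3/7 luminescence in WA09-derived neural progenitor cells, measured 26.5 h after chemical dosing. Values represent gain of signal relative to DMSO vehicle.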

[31] = CCTE_Mundy_HCI_Cortical_Synap_Neur_Matur_NeuronCount: CCTE's Synaptogenesis and Neurite Maturation Assay in rat cortical cells for Neuron Count, Mundy Lab (AID 2284242)
Method in brief: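 Neuron number was scored by automated high-content imaging of Hoechst- and MAP2-labelled rat primary cortical cells. Glial growth was arrested with AraC at DIV 5, compounds were applied from DIV 7, and cultures ended at DIV 12.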

[32] = molecular target: Cellular tumor antigen p53 (Homo sapiens) (UniProt P04637); assay: TOX21_p53_BLA_p4_ratio: Tox21 HCT-116 p53 Agonism Beta-lactamase Assay, Ratio, Phase 4 (AID 2283601)
Method in brief: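 Signal is the blue/green (460nm/530nm) ratio of cleaved versus uncleaved CCF4-AM substrate, read after 2 h substrate loading. Cells were HCT116 carrying the p53-responsive beta-lactamase reporter, dosed 16 h at 37C, 5% CO2; CellTiter-Glo measured in parallel.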

[33] = TOX21_p53_BLA_p5_viability: Viability Assessment in the Tox21 HCT-116 p53 Agonism Beta-lactamase Assay, Phase 5 (AID 2283600)
Method in brief: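 Counter-readout for cytotoxicity: ATP-dependent luminescence from CellTiter-Glo, read in the beta-lactamase wells after 30 min at RT, following a 16 h compound exposure at 37C.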

Measured: AC50

CN[C@]1(c2ccccc2Cl)CCCCC1=O
active: [17] 9270 nM
inactive: [1] | [2] | [3] | [4] | [5] | [6] | [7] | [8] | [9] | [10] | [11] | [12] | [13] | [14] | [15] | [16] | [18] | [19] | [20] | [21] | [22] | [23] | [24] | [25] | [26] | [27] | [28] | [29] | [30] | [31]

CC=C(CC)C(=O)NC(N)=O
inactive: [1] | [2] | [3] | [32]

CC(C)OS(C)(=O)=O
inactive: [1] | [2] | [4]

O=C(CCCN1CCC(n2c(=O)[nH]c3ccccc32)CC1)c1ccc(F)cc1
inactive: [1] | [2] | [3] | [32]

CC(=O)O[C@H]1C[C@H](O[C@H]2[C@@H](O)C[C@H](O[C@H]3[C@@H](O)C[C@H](OC4CC[C@@]5(C)C(CC[C@@H]6[C@@H]5CC[C@]5(C)[C@@H](C7=CC(=O)OC7)[C@@H](O)C[C@]65O)C4)O[C@@H]3C)O[C@@H]2C)O[C@H](C)[C@H]1O[C@@H]1O[C@H](CO)[C@@H](O)[C@H](O)[C@H]1O (stereo partly specified)
active: [1] 463 nM | [2] 683 nM | [3] 582 nM | [33] 473 nM

Source: PubChem BioAssay (EPA / NIEHS)
